# Assay outcomes: PubChem, National Center for Advancing Translational Sciences (NCATS)
# PI5P4K alpha inh: blocks human PI5P4K alpha kinase activity; 330,000 tested, 1.2% active; P48426; max response, %; PI5P4Kalpha enzyme, ADP-Glo luminescence, 60 min; active compounds read low; active means max response of -50% or lower; inconclusive means between -30% and -50%; inactive means -30% or higher; further: value at the top dose of about 77 µM
# Target sequence (P48426 whole entry, looked up): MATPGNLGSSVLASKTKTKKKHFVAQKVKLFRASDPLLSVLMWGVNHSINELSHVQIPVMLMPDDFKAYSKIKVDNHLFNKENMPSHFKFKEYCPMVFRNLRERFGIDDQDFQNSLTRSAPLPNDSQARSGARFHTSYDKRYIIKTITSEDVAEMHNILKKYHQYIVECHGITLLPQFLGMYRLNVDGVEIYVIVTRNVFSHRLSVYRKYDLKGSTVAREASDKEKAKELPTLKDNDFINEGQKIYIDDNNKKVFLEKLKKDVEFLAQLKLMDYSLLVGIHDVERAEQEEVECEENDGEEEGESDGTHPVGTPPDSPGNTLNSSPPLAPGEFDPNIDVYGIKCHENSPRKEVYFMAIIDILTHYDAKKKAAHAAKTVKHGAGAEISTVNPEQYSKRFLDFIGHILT
#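 Controls without substrate or without enzyme flank wells where PI5P4Kalpha converts substrate using 5 microM ATP (final). Incubation lasts 60 minutes at room temperature; ADP formed is read by ADP-Glo luminescence.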
# PI4K2A inh: inhibitors of human PI4K2A | AID 1346378 | purified PI4K2A, ADP-Glo luminescence, 1 h; active compounds read low | 420,000 tested, 0.13% active | activity change, negative = inhibition, % at 76.9 µM | Q9BTU6; in the data active means activity change below about -50%; inconclusive means mostly about -30% to -49%;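 further: -100% = wells without enzyme as full effect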
#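 PI4K2A activity was measured by ADP-Glo luminescence: enzyme (4 ug/mL stock) and phosphatidylinositol (1.2 mM stock) in Tris pH 7.5/MgCl2/EGTA/Triton X-100 buffer were reacted with ATP (300 microM stock) for one hour at ambient temperature.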
# Pin1 inh: blocks the human prolyl isomerase Pin1 | Q13526 | Pin1 FP peptide displacement, HiFluor488, 10 min | Potency, µM (series often up to 115 µM), for the others: top-dose activity, negative = inhibition, usual class: inhibitors | 390,000 tested, 0.009% active | AID 504891; active means well fitted inhibition curve with a large enough effect in the polarisation, with a control signal flat, not every such curve was filed as active; inconclusive means small, poorly fitted or top-dose-only effect, or effect the other way, or a change in a side signal; inactive means no such curve, though single readings can be large or run the other way; the % refers to the polarisation; further: potency means the concentration at half of the fitted maximal effect
# Target sequence (Q13526 whole entry, looked up): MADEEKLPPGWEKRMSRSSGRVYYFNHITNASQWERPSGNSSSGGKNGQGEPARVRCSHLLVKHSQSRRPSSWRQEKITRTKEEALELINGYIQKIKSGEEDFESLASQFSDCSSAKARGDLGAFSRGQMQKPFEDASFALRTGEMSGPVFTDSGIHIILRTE
# PGK inhibitor: inhibitors of T. brucei phosphoglycerate kinase; P07378; PGK/GAPDH coupled, Kinase-Glo luminescence, 60 min; Potency, µM (titrated, usually from 57.5 µM), inactives show at the top dose activity change, negative = inhibition, usual class: inhibitors; 380,000 tested, 0.043% active; active means well fitted inhibition curve with a large enough effect; inconclusive means small, poorly fitted or top-dose-only effect; inactive means no such curve, though single readings can be large or run the other way; further: potency means the concentration at half of the fitted maximal effect; nearly all actives have a fitted effect of over 60% in size
#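 Recombinant glycosomal PGK reaction used 1,3-bisphosphoglycerate generated in-well by GAPDH (100nM final) in 100mM TEA pH 7.6, 5mM MgCl2, 0.01% Tween-20. After 60 minutes at room temperature, ATP was read by Kinase-Glo Plus luminescence end-point.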
# The depositor's hits bear a star; i = inactive; u = inconclusive; x = no result shown; [ ] = dose if it differs, or a comment. Many of the other results were omitted from the sample, so hits are more common in it than they were. Unless noted, on the % scale 0 is the no-effect control and ±100 the full control effect.
SMILES,PI5P4K alpha inh,PI4K2A inh,Pin1 inh,PGK inhibitor
N=C(N)c1ccc(N=Nc2c(O)ccc3c2[nH]c2ccccc23)cc1,-71.0*,-8.6,u,-10.9%
COc1cc(/C=N/N2C(=O)CSC2=S)cc(Br)c1O,-74.9*,-16.6,u,u
NC(=O)C1CCN(c2ncc(-c3ccc4c(c3)OC(F)(F)O4)s2)CC1,x,x,1.4%,x
C#CCOCCOCCOCCNc1nc(N2CCN(C(=O)[C@H](CCCCN)n3cc([C@@H](N)C(C)CC)nn3)CC2)nc(N2CCN(C(=O)[C@H](Cc3cc4ccccc4[nH]3)n3cc([C@@H](N)CC(C)C)nn3)CC2)n1 (some centres undefined),-56.6*,-4.1,10.5%,12.5%
O=C(/C=C\c1ccco1)NC(=S)Nc1ccccc1O,-53.0*,-3.6,-0.7%,-4.5%
CC1=CN2C(=N)/C(=C/c3ccc([N+](=O)[O-])o3)C(=O)N=C2S1,-66.7*,-19.0,u,-16.6%
Cc1cccc(NC(=O)CN2C(=O)N/C(=C/c3ccc(C)o3)C2=O)c1,-51.2*,2.2,u,-4.3%
COC(=O)C1=C(C)N(CCCC(=O)O)C(=O)NC1c1ccc(C(F)(F)F)cc1 (centres undefined),-81.4*,-0.3,8.8%,6.7%
CCOC(=O)C1CCN(C(=O)Nc2ccc3c(c2)nc(C)n3C)CC1,x,7.9,-2.8%,-3.0%
C=CCn1c(SCC(=O)Nc2ccc(C(=O)O)cc2)nc2scc(-c3ccccc3)c2c1=O,-91.6*,-2.3,3.1%,-3.2%
Cc1cc2c(s1)c1cnn(Cc3cccc(C(F)(F)F)c3F)c(=O)c1n2C,x,x,-7.3%,x
COc1cccc(NC(=O)c2cc(-c3ccco3)nc3ccccc23)c1,-26.6,-0.6,40.7%,-8.6%
COc1ccc(-c2cc3nc(CCl)[nH]c(=O)c3s2)cc1,u,-50.3*,14.2%,-17.4%
Nc1c(N2CCOCC2)cc(Cl)c2nonc12,x,-61.7*,-2.0%,i
S=c1[nH]nc(-c2cc(-c3ccccc3)n[nH]2)n1/N=C/C=C/c1ccco1,-96.0*,-13.1,u,-7.3%
CC(C)(C)c1ccc(C(=O)NCC(=O)OC(C(=O)Nc2cc(C(F)(F)F)ccc2Cl)c2ccccc2)cc1 (centres undefined),x,x,0.1%,x
O=c1cc(O)c2ccc(O)cc2o1,-50.4*,3.7,-21.9%,-5.0%
Cc1cccc(C(=O)OCC(=O)c2ccc(CC(=O)N3CCOCC3)s2)c1C,-59.9*,-12.4,3.0%,-15.9%
COc1ccc(NC(=O)c2ccc3c(c2)N(Cc2cccc(Cl)c2)C(=O)c2ccccc2S3(=O)=O)cc1Cl,x,-0.8,5.1%,-5.3%
CCOC(=O)CSc1nc(N)c(C#N)c(-c2ccc(OC)cc2)c1C#N,-64.5*,3.8,10.6%,7.9%
COc1cccc(C(=O)O/N=C(\N)c2ccccn2)c1,-73.2*,-72.7*,-8.4%,14.1µM*
Cc1ccc(C(=O)N/C(=C/c2ccco2)C(=O)Nc2cccc(C(=O)O)c2)cc1,-52.5*,-7.8,u,-2.6%
Cc1cc2nc3s/c(=C/c4ccc(-c5ccccc5C(=O)O)o4)c(=O)n3c2cc1C,-86.3*,-7.5,u,i
C/C=C\C=C\C(=O)Nc1cccc(C2=NOC3(C2)C[C@@H](C(N)=O)N(C(=O)C(c2ccccc2)c2ccccc2)C3)c1 (some centres undefined),-65.4*,-1.7,48.3%,-1.6%
Oc1ccccc1/C=N/n1c(-c2ccccc2)n[nH]c1=S,-3.0,6.4,0.0%,-1.1%
SMILES,PI5P4K alpha inh,PI4K2A inh,Pin1 inh,PGK inhibitor
Cn1nnnc1Sc1ncnc2scc(-c3cccc(Cl)c3)c12,x,x,-9.4%,x
O=C(Nc1nc2ccccc2s1)c1cnccn1,x,-4.7,-6.0%,u
O=C(CN1C(=O)N/C(=C\c2ccccc2OCc2ccc(C(=O)O)cc2)C1=O)Nc1ccccc1F,-51.4*,-2.0,x,-17.8%
COc1ccc(C(=O)COC(=O)/C=C/c2ccccc2)c(OC)c1,-60.6*,-13.7,u,1.9%
CSc1nc(=S)c2[nH]c(=S)[nH]c2[nH]1,-86.6*,-5.7,-20.7%,-7.6%
N#Cc1cnn(-c2ccc(F)cc2)c1N,-51.6*,2.1,-0.9%,-5.2%
CCOC(=O)c1ccc(S(=O)(=O)N2CCN(c3nc(-c4ccccc4)nc4ccccc34)CC2)cc1,x,x,-1.4%,x
Cc1ccc(S(=O)(=O)Oc2ccc(/C=C3/C(=N)N4C(=NC3=O)SN=C4S(C)(=O)=O)cc2)cc1,-58.8*,-0.3,u,-0.3%
Cc1nn2cc(-c3ccc(OC(C)C)cc3)nc2s1,x,-26.5,-5.2%,-26.3%
CN(C)c1cccc(S(=O)(=O)N2CCN(S(=O)(=O)c3ccc4c(c3)OCCO4)CC2)c1,x,x,-10.2%,x
COc1ccc(Cn2cc(COC(=O)N3CCCC3)nn2)cc1,x,0.3,x,x
Cc1ccccc1NNC(N)=S,-26.0,0.1,-10.6%,-4.0%
Cc1c(P(=S)(c2ccccc2)c2ccccc2)c2ccccc2n1CCCc1ccccc1,x,x,-3.2%,x
N#C/C(=C\c1ccc(-c2cccc([N+](=O)[O-])c2)o1)C(=O)Nc1nc(-c2cccs2)cs1,-51.9*,-6.9,15.8%,-2.8%
O=C(NCc1ccc(Cl)cc1)c1cnc2sc(N3CCOCC3)nn2c1=O,x,1.2,-5.5%,-1.0%
O=C1OC2(c3ccccc31)c1cc(Br)c(O)c(Br)c1Oc1c2cc(Br)c(O)c1Br,x,-12.3,x,x
Cc1ccc(CN(Cc2cc3cc(C)ccc3[nH]c2=O)Cc2nnnn2Cc2ccccc2)cc1,x,x,1.4%,x
CC(=O)Oc1cc2c3c(c1)/C(=C1/SC(=S)NC1=O)C(=O)N3C(C)(C)C=C2C,-75.8*,-3.1,x,-13.3%
CCOc1ccc(NC(=O)Cn2cc(C(=O)c3ccc(F)cc3)c(=O)c3cc4c(cc32)OCCO4)cc1,x,4.3,-4.7%,-9.6%
Cc1ccc(/C=c2\sc3nc(-c4ccco4)nn3c2=O)o1,-69.3*,0.7,u,u
O=C(NCc1ccco1)C1Cc2ccccc2CN1C(=O)c1ccco1 (centres undefined),u,-5.6,-14.7%,i
CC(C)S(=O)(=O)C1=NSC2=NC(=O)/C(=C\c3ccc(-c4ccccc4)o3)C(=N)N21,-101.9*,-1.7,u,-5.2%
CC(=O)N1c2ccc(S(=O)(=O)Nc3ccc(C)c(C)c3)cc2CC1C (centres undefined),x,x,9.3%,x
N#CN1CCC(N[S+](=O)([O-])c2cccc(F)c2)CC1,x,x,-2.7%,x
Cc1ccc(Nc2ncc3c(=O)[nH][nH]c(=O)c3n2)cc1,-61.0*,-0.2,0.4%,-2.0%
SMILES,PI5P4K alpha inh,PI4K2A inh,Pin1 inh,PGK inhibitor
Cc1ccc(-c2csc3ncnc(NCCC(=O)O)c23)cc1,u,4.7,0.4%,6.0%
COc1cc(OC)cc(-c2nc(-c3ccccc3OC)no2)c1,0.3,3.4,4.3%,5.1%
Cc1ccccc1C(=O)Nc1nc(=S)ss1,u,0.6,2.8%,-4.7%
Cn1cccc1CC(=O)NN=C/C=C\c1ccco1,x,-52.2*,x,x
CC(/C=N/n1c(-c2ccc(Cl)cc2)n[nH]c1=S)=C\c1ccco1,u,-5.3,14.8%,-0.3%
COCCNc1nc(NCCOC)c2sc(-c3ccccc3)cc2n1,-4.4,-2.2,x,x
CC/C(C)=N/Nc1nc(-c2cc3cccc(OC)c3oc2=O)cs1,-60.2*,-25.0,u,3.4%
COc1ccc(Cc2c(-c3ccco3)nc3ccc(Cl)cn23)c(C)c1,u,-14.4,x,x
